Only some compounds are listed: those with a hit (about 1.4% of all), similar ones and a draw of the others.
MEX-5 binding = C. elegans MEX-5 TCR-2 RNA binding activity; 300,000 compounds, 0.38% hits; activity score (negative = inhibition of binding), % at 10 µM; Q9XUB2; MEX-5/FITC-TCR2 RNA binding, fluorescence polarization; active compounds read low;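 active = inhibition past about -25% in most replicates, and total fluorescence under double the plate's negative control median, limit read from the data; inconclusive = replicates evenly split on the limit, or fluorescence at least double controls; inactive = too little inhibition in most replicates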;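 also: 0% = DMSO and -100% = 5 µM competing unlabeled TCR2 RNA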
Target sequence (Q9XUB2 whole entry, looked up): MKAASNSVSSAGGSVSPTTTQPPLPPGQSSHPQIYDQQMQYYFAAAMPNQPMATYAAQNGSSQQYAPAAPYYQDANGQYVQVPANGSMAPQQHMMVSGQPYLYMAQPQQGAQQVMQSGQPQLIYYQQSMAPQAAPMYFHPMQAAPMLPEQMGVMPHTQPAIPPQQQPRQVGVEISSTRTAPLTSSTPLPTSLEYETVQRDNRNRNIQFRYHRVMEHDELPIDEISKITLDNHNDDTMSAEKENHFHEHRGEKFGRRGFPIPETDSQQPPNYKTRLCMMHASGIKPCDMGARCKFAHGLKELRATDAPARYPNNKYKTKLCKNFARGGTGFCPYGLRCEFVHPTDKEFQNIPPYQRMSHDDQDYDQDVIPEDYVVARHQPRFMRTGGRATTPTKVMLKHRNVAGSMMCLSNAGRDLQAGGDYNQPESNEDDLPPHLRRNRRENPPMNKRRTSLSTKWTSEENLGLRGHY
GLD-1 TGE inh = GLD-1-TGE RNA interaction inhibition (C. elegans) | AID 2280 | 320,000 compounds, 0.44% hits | inhibition, % at 5.96 µM | purified GLD-1 + fluorescein TGE RNA, fluorescence polarization | Q17339;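 active = percent inhibition above a per-plate cutoff, the plate mean of test compounds plus 3 SD, cut at about 30% in these data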;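 also: 0% = DMSO wells with GLD-1 and probe and 100% = wells lacking GLD-1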
MCL1-BIM inh = MCL1-BIM-BH3 interaction inhibition (human). Q07820. GST-MCL1 / FITC-Bim-BH3 fluorescence polarization. inhibition, % at 10.9 µM. 320,000 compounds, 0.68% hits. AID 2057;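 active = inhibition above the mean inhibition of all tested compounds plus 3 SD, set per campaign, cut at about 40% in these data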;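 also: 0% = DMSO wells and 100% = unlabeled Bim-BH3 peptide control; higher means more loss of mP so more displacement of Bim peptide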
Bcl-xL primary = inhibitors of human Bcl-xL | Q07817 | GST-Bcl-xL / FITC-Bim BH3 peptide fluorescence polarization | inhibition, % at 10.9 µM | 320,000 compounds, 0.7% hits;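 active = inhibition above the mean of all tested compounds plus 3 SD, cutoff set per campaign, cut at about 30% in these data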;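 also: 0% = DMSO wells and 100% = unlabeled Bim-BH3 peptide competitor; inhibitors lower millipolarization by displacing the labeled peptide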
Target sequence (Q07817 whole entry, looked up): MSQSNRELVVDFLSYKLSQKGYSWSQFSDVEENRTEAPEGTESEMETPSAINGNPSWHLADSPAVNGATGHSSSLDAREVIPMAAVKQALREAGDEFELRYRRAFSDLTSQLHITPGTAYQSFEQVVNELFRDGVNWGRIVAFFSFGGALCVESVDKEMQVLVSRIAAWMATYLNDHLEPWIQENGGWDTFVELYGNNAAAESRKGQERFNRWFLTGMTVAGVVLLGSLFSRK
EBV gp42 inh = EBV gp42 inhibition; Fluorescence polarization binding assay, mP read-out; 220,000 compounds, 0.42% hits; inhibition, % (tested at 21.74 µM); Q1HVG2; in the data active = inhibition above about 50%
E coli Lon inh = inhibitors of E. coli Lon protease; P0A9M0; purified E. coli Lon protease, fluorescence polarization; inhibition, % at 7.94 µM; 360,000 compounds, 0.42% hits; AID 602123; in the data active = inhibition above about 13%, passing the limit was not always enough;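 also: 0% = enzyme with probe and DMSO and 100% = no enzyme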
Bcl-xL conf = Bcl-xL (human) inhibition, MCL1 counter-screen confirmation; shares compounds with MCL1-BIM inh; GST-Bcl-xL / FITC-Bim BH3 peptide FP binding; inhibition, % at 10.9 µM; 1,700 compounds, 54% hits; AID 2166;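 active = inhibition above a cutoff equal to the mean inhibition of all tested compounds plus 3 SD, cut at about 30% in these data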;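 also: 0% = DMSO wells and 100% = unlabeled Bim BH3 control peptide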
MCL1 BIM confirm = confirmation of human MCL1 and BIM-BH3 interaction inhibitors; shares compounds with MCL1-BIM inh; GST-MCL1 / FITC-Bim-BH3 fluorescence polarization; inhibition, % at 10.9 µM; 1,700 compounds, 61% hits;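 active = inhibition above the average of all tested compounds plus 3 SD, cut at about 40% in these data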;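 also: 0% = DMSO wells and 100% = unlabeled Bim-BH3 control peptide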
An asterisk follows results filed as active.

What do the screens show for `O=C(O)c1c[nH]c2nccnc12`?
E coli Lon inh: -4

Results for COc1cccc(OCCCn2cc(/C=C3/C(=N)N4C=C(C)SC4=NC3=O)c3ccccc32)c1 ?
MEX-5 binding: -29*; GLD-1 TGE inh: 6; MCL1-BIM inh: 66*; Bcl-xL primary: 59*; EBV gp42 inh: 37; E coli Lon inh: -5; Bcl-xL conf: 10; MCL1 BIM confirm: 15

What do the screens show for `COC(=O)c1ccccc1NC(=O)CN1CCC(n2nnc3cc(C(F)(F)F)ccc32)CC1`?
MEX-5 binding: 2; GLD-1 TGE inh: 6; MCL1-BIM inh: 3; Bcl-xL primary: 1; EBV gp42 inh: -6; E coli Lon inh: -1

How did O=C(NCC(=O)N1CCN(S(=O)(=O)c2ccccc2F)CC1)c1ccc2c(c1)OCO2 do in these assays?
MEX-5 binding: 1; GLD-1 TGE inh: -1; MCL1-BIM inh: 0; Bcl-xL primary: 0; E coli Lon inh: 5

How did CC(=O)c1sc(-c2ccc(F)cc2)cc1NS(=O)(=O)c1ccccc1 do in these assays?
MEX-5 binding: -1; GLD-1 TGE inh: -1; MCL1-BIM inh: 12; Bcl-xL primary: 3; EBV gp42 inh: -3; E coli Lon inh: 7

How did O=C1CCCN1CCCNS(=O)(=O)c1ccc(Cl)c(C(=O)N2CCOCC2)c1 do in these assays?
MEX-5 binding: 2; GLD-1 TGE inh: 7; MCL1-BIM inh: -1; Bcl-xL primary: -2; EBV gp42 inh: -18; E coli Lon inh: -1

What do the screens show for `Cc1ccc(C(=O)NNC(=O)c2cccc(S(=O)(=O)N3CCOCC3)c2)cc1`?
GLD-1 TGE inh: 1; E coli Lon inh: -8

Results for CC(C)[N+]1=C2C=CC=CC=C2SC12C([N+](=O)[O-])=CC(=[N+]([O-])[O-])C=C2[N+](=O)[O-] (stereo not given) ?
MEX-5 binding: -2; GLD-1 TGE inh: 4; MCL1-BIM inh: 14; Bcl-xL primary: 5; EBV gp42 inh: -7; E coli Lon inh: 19

What do the screens show for `O=C(NCc1ccc(OC(F)(F)F)cc1)c1cccc2c1C(=O)c1ccc(N3CCCC3)cc1S2(=O)=O`?
GLD-1 TGE inh: 6; E coli Lon inh: -15

What do the screens show for `O=C(CSc1nnc(-c2ccco2)c(-c2ccco2)n1)c1ccccc1`?
MEX-5 binding: -1; GLD-1 TGE inh: 7; MCL1-BIM inh: 43*; Bcl-xL primary: 30; EBV gp42 inh: -4; E coli Lon inh: 6; Bcl-xL conf: 43*; MCL1 BIM confirm: 78*

What do the screens show for `CCN(CC)c1ccc(N)cc1`?
GLD-1 TGE inh: -9; MCL1-BIM inh: -13; Bcl-xL primary: -4; E coli Lon inh: -19

Results for O=C(Nc1nccs1)c1ccc(-c2ccc(Cl)cc2)o1 ?
MEX-5 binding: -4; GLD-1 TGE inh: -2; MCL1-BIM inh: 2; Bcl-xL primary: 1; EBV gp42 inh: 4; E coli Lon inh: 7

Results for CC(C)/C(C=O)=C(/NC1CCCCC1)c1ccccc1 ?
GLD-1 TGE inh: 8; MCL1-BIM inh: 1; Bcl-xL primary: 0; E coli Lon inh: 1

Results for COC1CCN(C(=O)CC2C(=O)NCCN2CC(C)(C)C)CC1 (stereo not given) ?
MEX-5 binding: -1; GLD-1 TGE inh: 28; MCL1-BIM inh: 50*; Bcl-xL primary: 45*; EBV gp42 inh: -3; E coli Lon inh: 3; Bcl-xL conf: 10; MCL1 BIM confirm: 19

What do the screens show for `Cc1cc(-c2ccco2)c(C#N)c2nc3ccccc3n12`?
MEX-5 binding: -20; GLD-1 TGE inh: -14; MCL1-BIM inh: 128*; Bcl-xL primary: 85*; E coli Lon inh: 4; Bcl-xL conf: 127*; MCL1 BIM confirm: 173*

How did CC(=O)Nc1ccc(NC(=O)CNC(=O)c2cccc(C)c2)cc1 do in these assays?
MEX-5 binding: 0; GLD-1 TGE inh: 1; MCL1-BIM inh: 1; Bcl-xL primary: 1; E coli Lon inh: -8

What do the screens show for `CCCSCC(=O)Nc1ncc2c(n1)-c1ccccc1CC2`?
MEX-5 binding: -7; GLD-1 TGE inh: 21; MCL1-BIM inh: 62*; Bcl-xL primary: 66*; EBV gp42 inh: 60*; E coli Lon inh: 3; Bcl-xL conf: 71*; MCL1 BIM confirm: 90*

How did CCOC(=O)N1CC=C2C(C#N)=C(N)C(C#N)(C#N)[C@H](c3ccc(OC(C)C)c(OCC)c3)[C@H]2C1 do in these assays?
MEX-5 binding: -6; GLD-1 TGE inh: 1; MCL1-BIM inh: -7; Bcl-xL primary: 7; EBV gp42 inh: 3; E coli Lon inh: -25

How did CCc1nnc(NC(=O)CSc2sc3c(O)cc(=O)[nH]c3c2C#N)s1 do in these assays?
MEX-5 binding: -5; GLD-1 TGE inh: -3; MCL1-BIM inh: 48*; Bcl-xL primary: 26; E coli Lon inh: -23; Bcl-xL conf: 32*; MCL1 BIM confirm: 58*

How did Cc1cc(=O)oc2c3c4c(cc12)OCCN4CCC3 do in these assays?
MEX-5 binding: -15; GLD-1 TGE inh: -7; MCL1-BIM inh: 64*; Bcl-xL primary: 60*; EBV gp42 inh: 65*; E coli Lon inh: -9; Bcl-xL conf: 47*; MCL1 BIM confirm: 41*

How did CN(C)C=Nc1c(Br)cc(Br)c2nonc12 do in these assays?
MEX-5 binding: inconclusive; GLD-1 TGE inh: -7; MCL1-BIM inh: 69*; Bcl-xL primary: 92*; EBV gp42 inh: 1; E coli Lon inh: -88; Bcl-xL conf: 90*; MCL1 BIM confirm: 115*

What do the screens show for `CC(C(=O)Nc1ccc(O)cc1C(=O)O)N1C(=O)/C(=C\c2cccs2)SC1=S` (stereo not given)?
MEX-5 binding: -9; GLD-1 TGE inh: -6; MCL1-BIM inh: 58*; Bcl-xL primary: 28; E coli Lon inh: 0; Bcl-xL conf: 27; MCL1 BIM confirm: 39

Results for COCCN(Cc1nc(C2(c3ccc(C)cc3)CCCC2)no1)C(C)C ?
MEX-5 binding: -1; GLD-1 TGE inh: -4; MCL1-BIM inh: -2; Bcl-xL primary: 1; EBV gp42 inh: -5; E coli Lon inh: -3

Results for COCCNc1nnc(SCC(=O)NNC(=O)c2ccc([N+](=O)[O-])cc2)s1 ?
MEX-5 binding: -19; GLD-1 TGE inh: 5; MCL1-BIM inh: 75*; Bcl-xL primary: -1; E coli Lon inh: 0; Bcl-xL conf: -3; MCL1 BIM confirm: 7

What do the screens show for `Cc1ccc(C)c(OCC(O)CNC2CCCC2)c1` (stereo not given)?
MEX-5 binding: 0; GLD-1 TGE inh: -3; MCL1-BIM inh: 13; Bcl-xL primary: 6; E coli Lon inh: 2

High-throughput results from PubChem BioAssay.
